Sampled rows, rich in hits. Any-hit rate of the full collection: about 15%.
ELG1 repair inh: qHTS screen for small molecules that inhibit ELG1-dependent DNA repair in human embryonic kidney (HEK293T) cells expressing luciferase-tagged ELG1; HEK293T ELG1-luciferase reporter, luminescence, 16 h; DNA damage induced by 5-fluorouridine; hit rate 2.3% among 330,000; Potency, µM (top dose mostly 46.1 µM), hits mostly inhibitors; further: nearly all actives have a fitted effect of over 55% in size
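Step one: seed 2,000 cells per well. Step two: pin-transfer compound or DMSO alongside 5-fluorouridine. Step three: incubate 16 hr, 37 °C, 5% CO2. Step four: add ONE-Glo, wait 30 min, read luminescence.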
VP16 counter: VP16 counterscreen qHTS for inhibitors of ROR gamma transcriptional activity; Drosophila S2 Gal4-VP16 UAS-luciferase, luminescence, 20 h; Potency, µM (titrated, usually from 53.6 µM), most hits filed as inhibitors; hit rate 3.5% among 310,000; AID 2546, 2010;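 further: Gal4-VP16 expression switched on by copper sulfate through the metallothionein promoter; nearly all actives have a fitted effect of over 50% in size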
12-LOX inh: Primary qHTS assay for inhibitors of human arachidonate 12S-lipoxygenase (ALOX12): Round 2; hit rate 1.1% among 580,000; Potency, µM (highest dose often 108 µM), actives largely listed as inhibitors; Polyunsaturated fatty acid lipoxygenase ALOX12 (Homo sapiens), P18054; purified 12hLO, xylenol orange hydroperoxide absorbance
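Hydroperoxide product was detected by ferrous iron/xylenol orange as the 573 to 405 nm absorbance ratio. Arachidonic acid at 40 uM (final) was turned over for 30 min at room temperature by 150 nM human 12hLO, pH 7.0 Hepes buffer, after 15 min compound preincubation.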
DT40 TDP1 CPT: qHTS for Inhibitors of human tyrosyl-DNA phosphodiesterase 1 (TDP1): qHTS in cells in presence of CPT | chicken DT40 Tdp1-/-;hTDP1 cells + 20 nM CPT, ATP luminescence, 48 h | Potency, µM (highest dose often 46.2 µM), usual class: inhibitors | hit rate 12% among 420,000; further: nearly all actives have a fitted effect of over 55% in size
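Chicken DT40 Tdp1-/- cells complemented with human TDP1, 400 cells/well, exposed to compounds plus 20 nM camptothecin for at least 48 h at 37 C; viability read as ATP content by CellTiter-Glo luminescence.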
TDP1 cell noCPT: qHTS for Inhibitors of human tyrosyl-DNA phosphodiesterase 1 (TDP1): qHTS in cells in absence of CPT | DT40 Tdp1-/- hTDP1 cells, no CPT, ATP luminescence, 48 h | Potency, µM (highest dose often 46.2 µM), actives largely listed as inhibitors | hit rate 15% among 420,000 | AID 686978, 2013; further: nearly all actives have a fitted effect of over 55% in size
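Growth kinetics read by CellTiter-Glo luminescence after ≥48 hr at 37 °C. Cells: DT40 Tdp1-/- stably carrying human TDP1, 400 per well, compound exposure in the absence of CPT (DMSO vehicle).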
RORgamma inh: qHTS for inhibitors of ROR gamma transcriptional activity. Drosophila S2 Gal4-RORgamma UAS-luciferase reporter, 20 h. Potency, µM (highest dose often 53.6 µM), most hits filed as inhibitors. hit rate 5.4% among 310,000. AID 2551, 2010; further: nearly all actives have a fitted effect of over 60% in size
Target sequence (P51450 whole entry, looked up, the tested form may be a part): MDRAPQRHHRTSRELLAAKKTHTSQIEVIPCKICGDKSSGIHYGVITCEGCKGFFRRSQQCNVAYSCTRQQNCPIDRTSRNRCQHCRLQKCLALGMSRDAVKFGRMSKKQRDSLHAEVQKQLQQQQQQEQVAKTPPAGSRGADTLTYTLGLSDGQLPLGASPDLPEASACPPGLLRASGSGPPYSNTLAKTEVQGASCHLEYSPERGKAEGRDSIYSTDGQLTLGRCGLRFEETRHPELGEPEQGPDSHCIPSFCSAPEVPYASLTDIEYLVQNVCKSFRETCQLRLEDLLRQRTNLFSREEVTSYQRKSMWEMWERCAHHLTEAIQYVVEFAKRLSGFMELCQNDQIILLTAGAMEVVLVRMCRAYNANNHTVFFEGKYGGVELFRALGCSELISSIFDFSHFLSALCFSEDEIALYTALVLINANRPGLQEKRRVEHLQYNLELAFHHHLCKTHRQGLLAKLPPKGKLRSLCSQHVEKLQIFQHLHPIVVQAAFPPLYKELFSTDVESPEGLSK
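Compounds are pin-transferred onto Drosophila Schneider cells expressing a copper-inducible Gal4–ROR gamma transactivation domain fusion. After 1 hr, copper sulfate is added to 700 uM final; luciferase is read 20 hr later.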
Hits are given with their value; i = inactive; ? = inconclusive; nt = not tested or not shown; ! = repeats disagree; [ ] = remark or other dose. The call rests on the fitted dose curve; in most records, active means well fitted curve in the direction sought with a large enough effect; inconclusive means small, poorly fitted or top-dose-only effect, or another doubt; inactive means no such curve, though single readings can be large; an effect the other way counts as inactive or inconclusive.

SMILES	ELG1 repair inh	VP16 counter	12-LOX inh	DT40 TDP1 CPT	TDP1 cell noCPT	RORgamma inh
CC(=O)N1c2ccc(S(=O)(=O)NCC3CCC(C(=O)N4CCCC(C)C4)CC3)cc2CC1C (stereo not given)	i	i	i	16µM	?	i
Cc1nn(-c2ccccn2)c(C)c1[C@@H]1C=C[C@@H](NC(=O)CCCC(=O)O)C1	nt	nt	i	nt	nt	nt
CCOc1ccccc1NC(=O)c1ccc2c(=O)n3c(nc2c1)CCCCC3	i	i	i	16µM	?	i
CNc1c(NC(=O)c2ccc(Cl)cc2)c(=O)oc2ccccc12	nt	nt	i	nt	nt	nt
O=C(Nc1cccc(S(=O)(=O)NC2=NCCCCC2)c1)c1cc(-c2ccncc2)nc2ccccc12	?	i	i	?	23µM	i
COc1cccc(/C=C/C(=O)OCC(=O)NCCC2=CCCCC2)c1	i	i	i	?	23µM	i
COc1ccc(N=c2oc3cc(O)ccc3cc2C(=O)NCC2CCCO2)c(OC)c1 (stereo not given)	?	i	i	i	?	i
Cc1cc(N2CCC3(CCCN(CC4CCC4)C3=O)C2)nc2ccccc12 (stereo not given)	nt	nt	i	nt	nt	nt
O=C(NCCc1noc(C2CC2)n1)Nc1ccc(C(F)(F)F)cc1	nt	nt	i	nt	nt	nt
Cc1cccc(C)c1OCc1cc(C(=O)N2CCCC(C(=O)c3nccn3C)C2)no1 (stereo not given)	nt	nt	i	nt	nt	nt
O=C(C(=O)c1cc(Br)ccc1O)c1cc(Br)ccc1O	nt	nt	?	?	23µM	nt
COc1ccc(/C=C/CN2CCC(Oc3ccc(C(=O)N4CCCCC4)cc3)CC2)cc1	i	i	i	?	15µM	i
COC(=O)c1cc(C)nc2c1c(=O)nc(SCc1ccccc1C)n2C1CC1	nt	nt	i	?	?	nt
COc1ccc(NC(=O)[C@@H]2CCCN2C(=O)[C@@H]2Cc3ccccc3CN2C(=O)OC(C)(C)C)cc1	i	i	i	i	23.1µM	i
COc1ccc(CCn2c(=N)c(C(=O)NCc3ccco3)cc3c(=O)n4ccccc4nc32)cc1	16.4µM	i	i	?	23.1µM	i
CN1CCN(C2=Nc3c(Cl)cc(Cl)c4cccc2c34)CC1	i	i	i	?	21µM	i
CC1(C)CC(=O)c2sc(NC(=O)c3cccs3)nc2C1	?	5.6µM	i	?	?	5µM
COc1ccccc1CNC(=O)CSc1nnc(C)n1C1CCCCC1	nt	nt	i	nt	nt	nt
COc1ccc(CCNC(=O)Cn2nc(C)c3c(C)n(-c4ccc(C)cc4)nc3c2=O)c(OC)c1	nt	nt	?	16µM	?	nt
O=C(c1c(OCC2CC2)cc(=O)n2c1CCCCC2)N1CCOCC1	nt	nt	i	nt	nt	nt
N#Cc1ccc(/C=N/NC(=O)c2cc(-c3cccs3)nc3ccccc23)cc1	i	i	?	9.2µM	21µM	i
CCOC(=O)c1ccc(NS(=O)(=O)c2ccc(Cl)nc2)cc1	i	i	nt	nt	nt	i
CCOc1cccc(C2C=C(c3ccc4c(c3)OCO4)NC(c3ccc(Cl)cc3)N2)c1O (stereo not given)	nt	nt	nt	10µM	13µM	nt
N#CC1=C(N)Oc2cc3ccccc3cc2C1c1cccnc1 (stereo not given)	i	i	i	8.2µM	7.3µM	i
COc1ccc(N=Cc2nc(-c3ccccc3)oc2OC(C)=O)cc1	?	i	i	?	13µM	?
SMILES	ELG1 repair inh	VP16 counter	12-LOX inh	DT40 TDP1 CPT	TDP1 cell noCPT	RORgamma inh
CCOc1cc(/C=N/Nc2ncnc(Cl)c2N)ccc1O	?	?	i	i	?	20µM
CCc1ccc(OCC(=O)NC(NC(=S)Nc2ccccc2OC)C(Cl)(Cl)Cl)cc1 (stereo not given)	?	?	i	?	?	?
Cc1ccc(C)c(/C=N/Nc2ccccn2)c1	i	i	i	i	i	10µM
Cc1ccc(NC(=O)C2CCN(S(=O)(=O)c3ccc4c(c3)CC(C)N4C(=O)C3CCC3)CC2)nc1 (stereo not given)	?	i	i	16µM	?	?
Cc1ccc(Cc2ccc(C(=O)O)o2)cc1	nt	nt	i	nt	nt	nt
CC(=O)N1c2ccc(S(=O)(=O)NCCc3ccc(Cl)cc3)cc2CC1C (stereo not given)	i	i	i	?	?	?
CC(C)Oc1cc(F)ccc1-c1cc(C(=O)NCCc2ccncc2)[nH]n1	nt	nt	i	18.4µM	?	nt
COc1cccc(/C=N/NC(=S)Nc2cccnc2)c1	?	3.2µM	i	2.3µM	4.6µM	2.5µM
CCOC(=O)[C@]12CCCC=C1N(Cc1ccco1)C(=O)[C@H](CC(=O)NCCCOC)C2	nt	nt	i	i	i	nt
COc1ccc(Cn2nnnc2C(CC(C)C)N2CCN(c3ccccc3)CC2)cc1 (stereo not given)	?	i	i	18.4µM	14.6µM	i
C/C(CC(C)C)=N\NC(=O)CC#N	nt	nt	i	nt	nt	nt
COc1ccc(-c2ccccc2[C@H]2[C@@H]3C=CC[C@@H](C)[C@@H]3C(=O)N2Cc2ccccc2)cc1	?	?	i	13µM	10.3µM	?
CC1CCN(c2nc(/C=C/c3ccccc3)nc3ccccc23)CC1	i	?	i	i	?	16µM
CCOC(=O)CN1C(=O)S/C(=C/c2cc(C)n(-c3ccccn3)c2C)C1=O	?	i	i	?	?	i
CCC(=O)Nc1cc(C)c(O)c(-c2nc3ncccc3o2)c1	nt	nt	?	i	?	nt
Cc1c(CN(C)C(=O)CSc2nc(-c3ccco3)cc(C(F)(F)F)n2)cnn1C	?	i	i	?	i	i
COc1ccc(CSc2nc3ccncc3n2CC(=O)Nc2cc(C)cc(C)c2)cc1	nt	nt	i	?	16µM	nt
CCn1nnc2cc(C(=O)Nc3cccc(C(F)(F)F)c3)ccc21	nt	nt	i	i	i	nt
Fc1ccccc1-c1ccc(-c2nc3ccc(Cl)cn3c2Nc2ccc(Cl)cc2)o1	nt	nt	nt	4.47µM	3.55µM	nt
O=C(CSc1nc2ccccc2o1)Nc1nncs1	i	i	i	i	i	i
COc1ccc(C(=O)N2CC(Oc3ccccc3-c3nc(-c4cnccn4)no3)C2)cn1	nt	nt	i	nt	nt	nt
COc1ccc(C)cc1NC(=O)C(=O)c1cn(CC(=O)N2CCOCC2)c2ccccc12	nt	nt	i	nt	nt	nt
CCSc1n[nH]c2nc3c(c(=O)n12)C1(CCCC1)Cc1ccccc1-3	i	i	i	?	?	14µM
CCC(=O)N1CCN(c2ccc(NC(=O)c3ccco3)cc2Cl)CC1	?	nt	i	i	i	nt
C#Cc1ccc([C@H]2C=C(C(=O)NCc3ccccc3)O[C@@H](OCC)[C@@H]2CCCO)cc1	?	i	i	?	?	i
C=CCN1CCN(C(=O)C2(CCO)CC23CCOCC3)CC1 (stereo not given)	nt	nt	i	nt	nt	nt
O=C1C(NS(=O)(=O)c2cccs2)=C(N2CCN(c3cccc(C(F)(F)F)c3)CC2)C(=O)c2ccccc21	?	i	?	16µM	23µM	i
O=S(=O)(c1ccc(Sc2nnnn2C2CC2)nc1)N1CCOCC1	nt	nt	i	nt	nt	nt
